Screening results from PubChem.
TDP1 cell CPT – DT40-hTDP1 cell growth loss with CPT. chicken DT40 Tdp1-/-;hTDP1 cells + 20 nM CPT, ATP luminescence, 48 h. Potency, µM (titrated, usually from 46.2 µM), without a hit: at the top dose activity change, negative = growth inhibition, most hits filed as inhibitors. AID 686979. actives 12% (n = 420,000); further: nearly all actives have a fitted effect of over 55% in size
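Chicken DT40 Tdp1-/- cells complemented with human TDP1, 400 cells/well, exposed to compounds plus 20 nM camptothecin for at least 48 h at 37 C; viability read as ATP content by CellTiter-Glo luminescence.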
KB-3-1 tox – KB-3-1 parental cell cytotoxicity; Potency, µM (series often up to 46.1 µM), most hits filed as cytotoxic; KB-3-1 viability, CellTiter-Glo ATP luminescence, 72 h; actives 1.4% (n = 400,000); AID 1347075; further: nearly all actives have a fitted effect of over 60% in size
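72 h, 37 °C compound treatment of KB-3-1 parental cells; CellTiter-Glo added, 10 min, luminescence read. Data corrected against DMSO-only plates and normalized before curve fitting.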
HT1080 IDH1KD tx – kills HT-1080 cells with IDH1 knockdown | HT-1080 IDH1 knockdown viability, ATP luminescence, 48 h | Potency, µM (series often up to 46.1 µM), for the others: at the highest dose activity, negative = toxicity, hits mostly cytotoxic | actives 2% (n = 360,000);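 further: 0% = DMSO wells and -100% = cell-free medium wells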
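Luminescent ATP read-out (CellTiter-Glo, 10 min at room temperature) after 48 h compound exposure at 37 °C gave viability of IDH1-knockdown HT-1080 cells. Activity was normalised to DMSO and cell-free wells, then fitted as concentration-response curves.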
HT1080-NT tox – kills 2HG-producing HT-1080-NT fibrosarcoma cells | actives 1.6% (n = 360,000) | AID 686970 | HT-1080-NT fibrosarcoma viability, CellTiter-Glo ATP luminescence, 48 h | Potency, µM (highest dose often 46.1 µM), without a hit: at the top dose activity, negative = less viability, most hits filed as cytotoxic;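 further: NT is the 2HG producing partner of a matched IDH1 knockdown line; 0% = DMSO-treated cells and -100% = media-only wells without cells; nearly all actives have a fitted effect of over 55% in size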
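Viability of the 2HG-overproducing fibrosarcoma line after 48 hours of compound exposure at 37 degrees C was determined by luminescence with CellTiter-Glo, and concentration-effect curves were then fitted and categorized.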
KB-V1 MDR tox – KB-V1 MDR subline cytotoxicity; AID 1347076; actives 3.4% (n = 400,000); KB-V1 MDR cells viability, CellTiter-Glo, 72 h; Potency, µM (series often up to 46.1 µM), actives largely listed as cytotoxic; further: nearly all actives have a fitted effect of over 60% in size
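In this primary screen, KB-V1 cells overexpressing P-gp are incubated with library compounds (lowest to highest concentration) for 72 h at 37 degrees C before a luminescent ATP viability read.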
DT40 TDP1 no CPT – qHTS for Inhibitors of human tyrosyl-DNA phosphodiesterase 1 (TDP1): qHTS in cells in absence of CPT | DT40 Tdp1-/- hTDP1 cells, no CPT, ATP luminescence, 48 h | Potency, µM (doses to about 46.2 µM), for inactives: at the top dose activity change, negative = growth inhibition, usual class: inhibitors | actives 15% (n = 420,000) | AID 686978, 2013; further: nearly all actives have a fitted effect of over 55% in size
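Chicken DT40 Tdp1-/- cells stably complemented with human TDP1 were seeded at 400 cells/well with DMSO in place of 20 nM camptothecin. After compound pinning, cells grew at least 48 hr at 37 °C; viability read by CellTiter-Glo luminescence.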
* = called active by the depositor; i = inactive; u = inconclusive; x = not tested or not shown. The list is not random: actives were taken first. Their share in the collection is about 19%. The call rests on the fitted dose curve; in most records, active means well fitted curve in the direction sought with a large enough effect; inconclusive means small, poorly fitted or top-dose-only effect, or another doubt; inactive means no such curve, though single readings can be large; an effect the other way counts as inactive or inconclusive. Unless noted, on the % scale 0 is the no-effect control and ±100 the full control effect; potency means the concentration at half of the fitted maximal effect.

SMILES | TDP1 cell CPT | KB-3-1 tox | HT1080 IDH1KD tx | HT1080-NT tox | KB-V1 MDR tox | DT40 TDP1 no CPT
Cn1c(=O)c(-c2ccc(Cl)cc2)nc2cnc(N3CCNCC3)nc21 | 10.3µM* | x | x | x | x | 16.4µM*
Cc1ccc(C2c3[nH]c4ccccc4c3C[C@H]3C(=O)N(c4ccccc4C(=O)NCCCN4CCOCC4)C(=O)N23)cc1 (stereo partly drawn) | 11.6µM* | i | 29.1µM* | u | i | u
Cc1cc(C)n(-c2cccc(C(=O)NCC3Cc4cccc(-c5cccnc5)c4O3)c2)n1 (stereo not drawn) | u | x | x | x | x | 14.6µM*
Cc1ccc(C)c(S(=O)(=O)Nc2ccccc2C(=O)Nc2cc(C)on2)c1 | 16.4µM* | u | u | u | i | u
Cc1nn(-c2ccccc2)c(Cl)c1C(=O)NCc1cccs1 | 14.7% | i | 27.1% | 14.4% | 14.6µM* | u
CC1=C(C(N)=O)C(c2ccc(C(C)C)cc2)n2nc(SCc3ccccc3)nc2N1 (stereo not drawn) | -1.2% | i | x | x | u | -6.5%
CCCCc1ccc(NC(=O)N2CCNC(=O)C2CC(=O)Nc2ccsc2C(=O)OC)cc1 (stereo not drawn) | 10.2% | i | u | u | i | -20.3%
COC(=O)CCCC(=O)N1CCCC(CCC(=O)NCc2ccc(F)c(F)c2)C1 (stereo not drawn) | -10.2% | i | 12.6% | 6.4% | i | -4.6%
COc1ccc(-n2ncc(C(=O)NCCN3CCOCC3)c2C2CCN(C(=O)OC(C)(C)C)CC2)cc1 | -12.0% | i | x | x | i | -18.5%
Cc1ccc(S(=O)(=O)NCCC(=O)NCC(c2cccs2)N(C)C)cc1 (stereo not drawn) | 10.6% | i | 10.2% | -2.2% | i | 0.3%
Cc1ccc(-c2nnc(Nc3ccc(C(=O)N(C)C)cc3)c3ccccc23)cc1S(=O)(=O)NCC1CCCO1 (stereo not drawn) | 14.6µM* | i | -8.1% | -3.5% | i | 23.1µM*
COC(=O)CSc1[nH]c2ccccc2c1[N+](=O)[O-] | 18.4µM* | i | -1.8% | -3.4% | i | -28.8%
COc1ccc(-c2cc(C(=O)N3CCCC3)c3ccccc3n2)cc1 | 2.9% | u | -9.5% | -17.0% | i | 6.2%
CN1CCN(C2CN(Cc3cn(Cc4cccc(C(F)(F)F)c4)nn3)S(=O)(=O)C2)CC1 (stereo not drawn) | -9.6% | i | 23.7% | 10.3% | i | -15.5%
CCOC(=O)c1c(-c2ccc(OC)cc2)csc1NC(=O)C1CCCO1 (stereo not drawn) | u | i | -0.3% | -1.8% | u | u
Cc1nn(-c2ccc(N3CCOCC3)nn2)c(C)c1CCC(=O)N1CCN(C)CC1 | -0.4% | i | 20.1% | 8.3% | i | 0.7%
O=c1oc2ccccc2c(N2CCCCC2)c1CN1CCCC1 | -15.7% | i | -18.2% | 6.9% | 23.1µM* | -8.8%
CCc1cccc(CC)c1NC(=O)CSc1nnc(CCC(=O)O)c(=O)[nH]1 | 3.4% | i | 16.7% | 9.7% | i | -19.3%
CCOC(CNC(=O)c1ccc2c(c1)nc(C)n2-c1cccc(F)c1)OCC | u | i | -4.2% | 7.1% | 20.6µM* | -1.1%
CC1(C)CC2CC(C)(CN2C(=O)c2cccs2)C1 (stereo not drawn) | u | i | -8.4% | -3.0% | i | 8.2µM*
Cc1ccc(-n2cc(-c3ccccc3)c3c(NC4CCCC4)ncnc32)cc1 | u | x | x | x | x | 23.1µM*
Clc1cccc(-c2nc(NCCCN3CCOCC3)c3ccccc3n2)c1 | u | i | u | 20.6µM* | i | 23.1µM*
Nc1c2c(nc3ccc(Br)cc13)N(Cc1ccccc1)CC2 | u | u | -14.0% | -10.3% | i | 20.6µM*
Cc1nn(Cc2ccccc2)c(C)c1NC(=O)CCCn1nc(C)c([N+](=O)[O-])c1C | -6.2% | i | 0.7% | -1.6% | 23.1µM* | 0.5%
Nc1c(C(=O)Nc2ccccc2)sc2nc(N3CCOCC3)c3c(c12)CCCC3 | u | i | -4.5% | -0.3% | i | 9.2µM*
SMILES | TDP1 cell CPT | KB-3-1 tox | HT1080 IDH1KD tx | HT1080-NT tox | KB-V1 MDR tox | DT40 TDP1 no CPT
CCOC(=O)c1ccc(NC(=O)c2ccc3c(c2)NC(=O)c2ccccc2S3)cc1 | -19.0% | i | x | x | u | -0.4%
N#Cc1ccccc1OCC(=O)NC1CCCCCC1 | u | i | -1.9% | -3.8% | i | u
COC(=O)Nc1nn(-c2ccc(OC)cc2)c(=O)c(C#N)c1C | -7.4% | u | 4.6% | -5.9% | u | -2.0%
O=C(/C=C/[C@H]1O[C@@H](n2ccc(=O)[nH]c2=O)[C@H](O)[C@@H]1O)NCc1ccccc1 | -1.2% | i | 25.5% | 16.2% | i | 27.1%
CC(NC(=O)c1cc(COc2ccccc2)on1)c1nccs1 (stereo not drawn) | u | i | 6.0% | 0.8% | i | -20.3%
Cc1cc2ccccc2nc1-c1ccccc1F | 2.2% | i | 9.6% | 10.9% | i | u
CCNC(=O)CCC(N)C(=O)O (stereo not drawn) | 5.0% | x | x | x | x | -7.8%
CCOC(=O)C1=C(C)N(C[C@@H]2CC[C@@H](Cc3ccc(-c4ccccc4)cc3)O2)C(=O)NC1C1CC1 (stereo partly drawn) | u | i | 4.1% | 4.2% | i | 20.6µM*
COc1cccc(CNC(=O)c2cccnc2Sc2ccccc2)c1 | -2.9% | i | -0.3% | 9.3% | u | 11.5%
CC(=O)c1ccc(NS(=O)(=O)c2cc3c(cc2C)N(C(C)=O)CCO3)cc1 | 1.4% | i | -4.5% | 11.8% | i | 13.6%
Cc1ccc(C2=NN(C(=O)CCl)C(c3cccs3)C2)o1 (stereo not drawn) | 2.06µM* | u | 2.31µM* | 4.61µM* | u | 2.59µM*
C/C=C/c1ccc2c(c1)O[C@@H](CN(C)C(=O)c1ccc(F)cc1)[C@@H](C)CN([C@H](C)CO)S2(=O)=O | u | i | 1.8% | -5.1% | i | u
Cc1ccc(CN2CCN(C3CCN(C(=O)Nc4ccc(C)cc4Cl)CC3)C(=O)C2=O)cc1 | -11.7% | i | x | x | i | u
Cc1c(C(=O)N2CCCCCC2)c(S(=O)(=O)NCc2ccccc2Cl)c(C)n1C | -28.1% | i | -3.1% | 3.0% | i | -17.4%
